Common to all, as to assay: NCI-60 one-dose screen, 48 h (100 = growth as untreated, 0 = no growth, -100 = all killed)
Holding throughout (conditions): 10 µM unless noted

Test [1] deals with HCT-15 colon.
Test [2] has as its system HT29 colon.
Test [3] concerns SNB-75 CNS.
The subject of test [4] is U251 CNS.
The subject of test [5] is PC-3 prostate.
Test [6] deals with SK-MEL-5 melanoma.
Test [7] has as its system UACC-62 melanoma.
The subject of test [8] is LOX IMVI melanoma.
For test [9], the system named is SK-MEL-28 melanoma.
Test [10] deals with SK-MEL-2 melanoma.
Test [11] deals with EKVX NSCLC.
For test [12], the system named is SN12C renal.
The test system of test [13] is UO-31 renal.
Test [14] deals with TK-10 renal.
Test [15] relates to ACHN renal.
Test [16] relates to CAKI-1 renal.
Test [17] concerns A498 renal.
In test [18] the test system is CCRF-CEM leukemia.
Test [19] concerns MOLT-4 leukemia.
For test [20], the system named is SNB-19 CNS.

Molecules are shown by their SMILES. Compounds without any hit were thinned out: in the full panel of roughly 83,000, 20% have a hit.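 Percent growth is the endpoint: 0 to 100 indicates growth inhibition (40 means 60% inhibition), 0 means no net growth, and negative values indicate cell death.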 Unmarked numbers belong to inactive results. Calls of active or inactive are those of the source. The calls were made as follows: active = growth percent below 10; inactive = the rest.

Growth data for eight compounds are collected here from PubChem BioAssay (NCI).

Turning to `O=S(=O)(Nc1ccccc1)c1ccc(C2CC3(Cl)C(Cl)=C(Cl)C2(Cl)C3(Cl)Cl)cc1` (stereo unspecified), the growth is 50.6% in [1]; 35.2% in test [2]; 69.6% in test [3]; 39.8% in test [4]; 13.5% in test [5]; 60.7% in test [6]. For the same compound, the growth in [7] is 43.6%; in [8] it was 39%; in [9], 68.3%; in [10], 74.1%; in test [11], 36.3%; in [12] it was -18.5% (active). Besides, the growth in test [13] was 26.7%; in [14] it was 66.2%; in test [15], 40%; in [16], -19.8% (active); in test [17] it was 62.4%; in test [18], 47.6%. The growth in test [19] was 30%.

Turning to `c1ccc(CNc2c3ccccc3nc3ccccc23)cc1`, the growth was 24.6% in test [1]; 19% in test [2]; 64.4% in test [3]; 38.5% in test [4]; 37.2% in [5]; 63.1% in test [6]. For the same compound, the growth is 61% in [7]; 19.8% in test [8]; 85.5% in test [9]; 60.8% in test [10]; 48.1% in test [11]; 37.5% in test [12]. The growth in test [13] was 23.8%; in test [14], 48.7%; in [15] it was 18.1%; in test [16] it was 33.1%; in test [17], 16.6%; in test [18], 39%. Also, the growth in test [19] is 15.5%.

For the compound `CCc1n(Cc2ccc3ccccc3c2)cc[n+]1Cc1ccc2ccccc2c1`, the growth was 70.1% in test [1]; -32.2% (active) in test [2]; -5.96% (active) in [3]; 4.23% (active) in test [4]; 2.65% (active) in [5]; -93.3% (active) in test [6]. Besides, the growth in [7] is -43.1% (active); in test [8] it was 1.9% (active); in test [9], 2.03% (active); in test [10], -55.2% (active); in [11], 11.9%; in test [12] it was 6.37% (active). For the same compound, the growth in test [13] was 80.6%; in test [14], -10.3% (active); in test [15] it was 72.3%; in test [16] it was 84.5%; in [17], 21.8%; in [18] it was 11.4%. In addition, the growth in [19] is 10.6%.

Consider `O=[N+]([O-])/C(=C/C=C/c1ccccc1)c1ccccc1`, for which the growth in test [1] is 10.8%; in test [2], 26.9%; in test [3] it was 57.3%; in test [4] it was 37.2%; in test [5], 43.6%; in test [6] it was 82.4%. Moreover, the growth in test [7] was 70.5%; in test [8] it was -0.767% (active); in test [9], 12.6%; in [10] it was 86.5%; in [11], 92.7%; in test [12], 66.5%. The growth in test [13] was -44.4% (active); in [14], 91.1%; in test [15], 10.6%; in [16], 51.2%; in test [17], 50.4%; in test [18], 36.5%. Further, in [19], the growth was 34.4%.

As to `CCN(CC)C(=S)SC(SC(=S)N(CC)CC)C(=O)c1nnn(-c2ccc([N+](=O)[O-])cc2)c1C`, the growth was 99% in test [1]; 87.3% in test [2]; 107% in [3]; 81.5% in [4]; 78.1% in [5]; 76.7% in test [6]. Moreover, the growth was 86.5% in [7]; 89% in test [8]; 104% in [9]; 91.6% in test [10]; 97.2% in test [11]; 96.4% in test [12]. Also, the growth in [13] was 80.5%; in [14] it was 107%; in test [15], 98.7%; in test [16], 89.5%; in test [17], 67.3%; in test [18] it was 68.3%. Also, the growth in [19] was 92.5%.

As for `COc1cc(/C=C/C(=O)c2cccc(Nc3nc(Nc4ccccc4)nc(Nc4ccccc4)n3)c2)cc(OC)c1OC`, the growth is 49.6% in test [1]; 48.8% in test [2]; 52.8% in test [3]; 29.8% in [4]; 24.7% in test [5]; 51% in [6]. For the same compound, the growth in [7] was 64%; in test [8], 45.3%; in [9] it was 68.9%; in test [10], 53.6%; in test [11], 66.1%; in test [12] it was 84.2%. The growth in test [13] is 35.3%; in test [14], 66.3%; in [15] it was 68.3%; in [16], 75.5%; in [18], 6.56% (active); in test [19], 9.67% (active).

`COc1ccc(C2c3sc4c(F)cccc4c3Oc3nc[nH]c(=O)c32)cc1` (stereo unspecified): the growth in test [1] is 74.9%; in [2], 107%; in test [3], 88.2%; in test [4], 89.7%; in test [5] it was 65.8%; in test [6] it was 75.4%. The growth in test [7] is 60.1%; in test [8] it was 82.9%; in test [9], 92.6%; in [10] it was 97.8%; in test [11], 71.2%; in [12] it was 77.8%. Further, the growth in test [13] was 47.6%; in [14] it was 110%; in [15] it was 72.7%; in test [16], 76.6%; in test [17], 95%; in test [18], 85.3%. Also, the growth in test [19] is 84.2%.

As for `Cc1ccc(-c2nc(/C=C3/C(=O)Nc4ccccc43)c3ccccn23)cc1`, the growth in test [2] is 42.3%; in test [3] it was 88.9%; in [20] it was 99.6%; in [4] it was 85.2%; in test [5], 78.3%; in test [6], 82.9%. Besides, the growth in test [7] is 84.5%; in test [8] it was 77.1%; in test [9], 133%; in test [10], 39.3%; in test [11] it was 80.1%; in test [12] it was 82.6%. Further, the growth in test [13] is 54.3%; in test [14] it was 88.9%; in [15], 16.6%; in test [16] it was 48.8%; in test [17], 104%; in [18] it was 84.3%. Moreover, the growth in [19] was 72.2%.
